# Data from a collection of fitness landscapes (doi:10.1016/j.celrep.2020.107928).
# Over roughly 81,000 sequences, “one-hybrid fitness for binding NBS DNA” has its median near -0.1; the highest 2% begin near 0.36. The full list was thinned out, with the highest values kept by preference.
# B1: Caulobacter ParB omega fusion; a variant is named by its letters at X, in order, B8GW30 (parent)
# chain: MESVVVGEPGMSEGRRGLGRGLSALLGEVDAAPAQAPGEQLGGSREAPIEILQRNPDQPRRTFREEDLEDLSNSIREKGVLQPILVRPSPDTAGEYQIVAGERAWRAAQRAGLKTVPIMVRELDDLAVLEIGIIENVQRADLNVLEEALSYKVLMEKFERTQENIAQTIGKSXSHVANXMRLLXLPDEVQSYLVSGELTAXHARAIAAAADPVALAKQIIEGGLSVRETEALARKAPNLSAGKSKGGRPPRVKDTDTQALESDLSSVLGLDVSIDHRGSTGTLTITYATLEQLDDLCNRLTRGI
# Variants of: B1
# Experiment: one-hybrid fitness for binding NBS DNA (the Noc-binding site; scaled: cognate 1, non-cognate 0); higher = stronger binding
# Conditions: with NBS DNA site
# Procedure, shortened: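 In E. coli USO, a HIS3 reporter with its site placed 19 bp from the promoter was used to select Caulobacter ParB variants randomised at four specificity codons. Growth lasted 48 hours at 37°C on histidine-free M9 containing 0.1 mM IPTG and 5 mM 3-AT. Fitness was taken as the log change in variant-to-wild-type read ratio from Illumina sequencing of pre- and post-selection plasmids, rescaled between the non-cognate and cognate sites.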
row,Variant,one-hybrid fitness for binding NBS DNA
1,WWTD,≤ 0.2
2,LSRK,≤ 0.2
3,SSTW,≤ 0.2
4,ASEC,≤ 0.2
5,SYLM,≤ 0.2
6,SHDP,≤ 0.2
7,PPLD,≤ 0.2
8,IVCR,≤ 0.2
9,GYLC,≤ 0.2
10,RFNT,0.279
11,RCNT,0.589
12,RMNT,0.546
13,RMNH,0.26
14,RHND,≤ 0.2
15,RMDT,0.226
16,RPNT,≤ 0.2
17,RHDT,0.258
18,RHNT,0.508
19,ADTR,≤ 0.2
20,WVAC,≤ 0.2
21,TAAM,≤ 0.2
22,SGRG,≤ 0.2
23,CNSI,≤ 0.2
24,HRTD,≤ 0.2

row,Variant,one-hybrid fitness for binding NBS DNA
1,KSYC,≤ 0.2
2,QERR,0.245
3,QIYR,0.348
4,QPRR,0.365
5,QCRR,1.13
6,QIPR,0.203
7,QIRR,0.867
8,QWRR,0.355
9,QPYR,≤ 0.2
10,GWMI,≤ 0.2
11,TGPP,≤ 0.2
12,RGHW,≤ 0.2
13,KLGK,≤ 0.2
14,AATY,≤ 0.2
15,KFTC,≤ 0.2
16,SYMR,≤ 0.2
17,GWRK,≤ 0.2
18,FEGS,≤ 0.2
19,RYSP,≤ 0.2
20,RYHH,≤ 0.2
21,RYDR,0.207
22,RYHR,0.471
23,RYSD,≤ 0.2
24,RYHP,≤ 0.2

row,Variant,one-hybrid fitness for binding NBS DNA
1,RYKR,0.744
2,RYNR,0.519
3,RYKG,≤ 0.2
4,RYNH,0.209
5,RYSR,0.452
6,RYVR,0.269
7,THIG,≤ 0.2
8,RYGR,0.432
9,RYQP,≤ 0.2
10,RYQN,≤ 0.2
11,RYGP,≤ 0.2
12,RYRR,0.726
13,RYGH,≤ 0.2
14,RYYR,0.404
15,RYWR,0.269
16,RYLR,0.354
17,RYPR,≤ 0.2
18,RYQR,0.44
19,RYIR,0.203
20,QYAV,≤ 0.2
21,ENTF,≤ 0.2
22,ECNK,≤ 0.2
23,PSCV,≤ 0.2
24,ALDS,≤ 0.2

row,Variant,one-hybrid fitness for binding NBS DNA
1,AKVC,≤ 0.2
2,RYAR,0.43
3,RYFR,0.241
4,RYCR,0.377
5,RYCD,≤ 0.2
6,RYAP,≤ 0.2
7,RYCN,≤ 0.2
8,REYM,≤ 0.2
9,RFAG,≤ 0.2
10,QCYK,≤ 0.2
11,QPRK,≤ 0.2
12,QMDK,≤ 0.2
13,QADK,≤ 0.2
14,QAYK,≤ 0.2
15,QMYK,≤ 0.2
16,QLRK,0.336
17,QCRK,0.478
18,QARK,0.37
19,QSYK,≤ 0.2
20,QSRK,0.376
21,QMRK,0.387
22,GVLR,≤ 0.2
23,WSLR,≤ 0.2
24,LIRR,≤ 0.2

row,Variant,one-hybrid fitness for binding NBS DNA
1,KRDL,≤ 0.2
2,YEVL,≤ 0.2
3,QTDK,≤ 0.2
4,QKRK,0.429
5,QTYK,≤ 0.2
6,QKDK,≤ 0.2
7,QTRK,0.546
8,QKNK,≤ 0.2
9,YNVR,≤ 0.2
10,VWSR,≤ 0.2
11,HGEV,≤ 0.2
12,TVPQ,≤ 0.2
13,FGYR,≤ 0.2
14,CGVE,≤ 0.2
15,CGAE,0.595
16,FGFR,≤ 0.2
17,CGYR,≤ 0.2
18,CGAR,0.441
19,NGAE,≤ 0.2
20,CGFR,≤ 0.2
21,FGAR,0.385
22,ITGA,≤ 0.2
23,QREE,≤ 0.2
24,CKNS,≤ 0.2

row,Variant,one-hybrid fitness for binding NBS DNA
1,ATHI,≤ 0.2
2,YEAF,≤ 0.2
3,WRNM,≤ 0.2
4,TRHT,0.364
5,LQMW,≤ 0.2
6,YQHT,≤ 0.2
7,QIGR,0.437
8,QIGS,0.295
9,QSGH,≤ 0.2
10,QCGR,0.764
11,QTGG,0.204
12,QGGR,≤ 0.2
13,QSGP,≤ 0.2
14,QTGR,0.813
15,QPGR,≤ 0.2
16,QTGM,0.3
17,QSGR,0.547
18,QIGD,≤ 0.2
19,LCEP,≤ 0.2
20,GKTT,≤ 0.2
21,LKMC,≤ 0.2
22,WIPG,≤ 0.2
23,IPHT,≤ 0.2
24,YLLF,≤ 0.2

row,Variant,one-hybrid fitness for binding NBS DNA
1,SHQN,≤ 0.2
2,LRKG,≤ 0.2
3,QQKE,0.335
4,QQKL,0.327
5,QQVH,≤ 0.2
6,QQKR,1.1
7,QQVR,0.491
8,QQVD,≤ 0.2
9,AGDY,≤ 0.2
10,GMLG,≤ 0.2
11,RCVE,≤ 0.2
12,YVKV,≤ 0.2
13,QRYS,0.646
14,QRRD,0.356
15,QRRS,0.787
16,QRYD,0.222
17,QRYN,0.319
18,QRWP,≤ 0.2
19,QRRP,0.359
20,QRWS,0.54
21,QRRN,0.547
22,QRWN,≤ 0.2
23,QRYP,≤ 0.2
24,NAHV,≤ 0.2

row,Variant,one-hybrid fitness for binding NBS DNA
1,FSNM,≤ 0.2
2,SRRP,≤ 0.2
3,THHR,≤ 0.2
4,VCSD,≤ 0.2
5,WQLA,≤ 0.2
6,RTRG,0.215
7,CCQR,≤ 0.2
8,CVKA,≤ 0.2
9,MAIS,≤ 0.2
10,NATF,≤ 0.2
11,MAFC,≤ 0.2
12,ECWS,≤ 0.2
13,QRES,0.469
14,QREN,≤ 0.2
15,QCES,0.301
16,PSVG,≤ 0.2
17,QTCT,0.571
18,QPCT,≤ 0.2
19,QICT,0.266
20,QSCT,0.386
21,QHCT,0.294
22,QTCD,≤ 0.2
23,QTCH,0.319
24,QLCT,0.345

row,Variant,one-hybrid fitness for binding NBS DNA
1,QCCT,0.521
2,SKPI,≤ 0.2
3,DYFM,≤ 0.2
4,LNNN,≤ 0.2
5,EHQL,≤ 0.2
6,GRLL,≤ 0.2
7,SFYC,≤ 0.2
8,IRNN,≤ 0.2
9,MQRC,≤ 0.2
10,NLPG,≤ 0.2
11,QKVS,0.32
12,QKVR,0.423
13,DKKR,≤ 0.2
14,QKVN,≤ 0.2
15,QKKR,1
16,QKKF,0.294
17,NTIC,≤ 0.2
18,EQRE,≤ 0.2
19,TGAR,≤ 0.2
20,GMCV,≤ 0.2
21,RLHS,0.462
22,RLHH,≤ 0.2
23,RMHS,0.486
24,RMHN,≤ 0.2

row,Variant,one-hybrid fitness for binding NBS DNA
1,RSHH,≤ 0.2
2,RPHS,≤ 0.2
3,RSHP,≤ 0.2
4,RCHS,0.577
5,RSHS,0.47
6,RLHP,≤ 0.2
7,RMHD,≤ 0.2
8,RFHS,0.275
9,CMKS,≤ 0.2
10,HSMS,≤ 0.2
11,YEDC,≤ 0.2
12,VNHL,≤ 0.2
13,HDMN,≤ 0.2
14,VQAT,≤ 0.2
15,RKHS,0.624
16,RAHD,≤ 0.2
17,RKHN,≤ 0.2
18,RAHS,0.482
19,RAHN,≤ 0.2
20,RKHD,≤ 0.2
21,FLVC,≤ 0.2
22,LRGC,≤ 0.2
23,IPDS,≤ 0.2
24,QPHR,≤ 0.2

row,Variant,one-hybrid fitness for binding NBS DNA
1,QSHD,≤ 0.2
2,QTHM,0.296
3,QSHP,≤ 0.2
4,QSHR,0.578
5,QIHR,0.493
6,QWHR,0.288
7,QIHD,≤ 0.2
8,QTHR,0.877
9,QIHC,≤ 0.2
10,QTHK,0.293
11,QCHR,0.742
12,QLFV,≤ 0.2
13,PASW,≤ 0.2
14,QHPW,≤ 0.2
15,TKDT,≤ 0.2
16,KAAR,≤ 0.2
17,VHKI,≤ 0.2
18,VRNY,≤ 0.2
19,SPES,≤ 0.2
20,PIPY,≤ 0.2
21,DLRT,≤ 0.2
22,HALK,≤ 0.2
23,LKPH,≤ 0.2
24,ECKC,≤ 0.2

row,Variant,one-hybrid fitness for binding NBS DNA
1,PADW,≤ 0.2
2,EYHR,≤ 0.2
3,CRTW,≤ 0.2
4,QAIT,0.291
5,QSPT,0.276
6,QTPH,≤ 0.2
7,QTIT,0.522
8,QCPT,0.382
9,QPPT,≤ 0.2
10,QTPT,0.418
11,QLIT,0.287
12,QTPP,≤ 0.2
13,RCQW,≤ 0.2
14,IHRR,≤ 0.2
15,QHVR,0.379
16,QHVP,≤ 0.2
17,QHKR,1.03
18,DHKR,≤ 0.2
19,NHKR,0.202
20,QHVS,0.221
21,LTLF,≤ 0.2
22,YIRF,≤ 0.2
23,KAST,≤ 0.2
24,GTAV,≤ 0.2

row,Variant,one-hybrid fitness for binding NBS DNA
1,DSRR,≤ 0.2
2,DCRR,0.416
3,DPRR,≤ 0.2
4,KKRR,0.47
5,KTYR,≤ 0.2
6,KTDR,≤ 0.2
7,KMYR,≤ 0.2
8,KMDR,≤ 0.2
9,KKYR,≤ 0.2
10,KKDR,≤ 0.2
11,KMRR,0.398
12,KTRR,0.541
13,QEHI,≤ 0.2
14,GLEC,≤ 0.2
15,KISR,≤ 0.2
16,NLTF,≤ 0.2
17,IPIE,≤ 0.2
18,AYRA,≤ 0.2
